Only some compounds are listed: those with a hit (about 22% of all), similar ones and a draw of the others.
CYP2C9 inhib = blockers of cytochrome P450 2C9 activity – biochemical, luminescence, ADME assay, primary screen; inhibition, % at 5 µM; AID 777, 2007; CYP2C9 Supersomes, luciferin-H conversion; P11712; 96,000 compounds, 20% hits;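 active = blocking of liver enzyme CYP2C9 beyond about 50% at 5 µM, limit read from the data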
CYP2C19 act = human CYP2C19 activators, primary screen, biochemical, luminescence. Cytochrome P450 2C19 (Homo sapiens), P33261. recombinant CYP2C19, luciferin-H EGE luminescence; active compounds read high; 0 = fully inhibited enzyme, 1 = untreated enzyme. activation factor at 5 µM. 96,000 tested, under 10 active;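 active = activation factor of at least 2 at 5 µM in the primary screen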;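 note: 0 = wells with 2.5 mM tranylcypromine and 1 = vehicle-only wells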
Target sequence (P33261 whole entry, looked up): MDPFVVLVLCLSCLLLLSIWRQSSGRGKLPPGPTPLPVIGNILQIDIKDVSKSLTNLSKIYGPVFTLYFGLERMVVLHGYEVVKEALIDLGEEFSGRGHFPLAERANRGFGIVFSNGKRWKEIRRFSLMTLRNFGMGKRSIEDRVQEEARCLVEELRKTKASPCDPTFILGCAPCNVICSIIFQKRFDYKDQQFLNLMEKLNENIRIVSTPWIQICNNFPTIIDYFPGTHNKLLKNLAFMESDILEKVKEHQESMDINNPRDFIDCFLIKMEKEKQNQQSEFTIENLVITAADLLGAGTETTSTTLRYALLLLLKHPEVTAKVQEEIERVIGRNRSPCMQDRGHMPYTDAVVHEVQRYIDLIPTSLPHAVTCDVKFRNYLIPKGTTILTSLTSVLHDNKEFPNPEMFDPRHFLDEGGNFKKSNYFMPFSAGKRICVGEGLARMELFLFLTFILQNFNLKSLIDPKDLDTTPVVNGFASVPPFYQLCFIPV
CYP2C9 act = human CYP2C9 activators, primary screen, biochemical, luminescence; Cytochrome P450 2C9 (Homo sapiens), P11712; recombinant CYP2C9, luciferin-H conversion; active compounds read high; factor 1 = untreated enzyme, 0 = blocked; activation factor at 5 µM; 96,000 compounds, 1.4% hits; AID 1024, 2008;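 active = activation factor of 2 or more for CYP2C9 at a 5 µM dose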;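 note: 0 = sulfaphenazole-blocked wells and 1 = vehicle-only wells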
CYP2C19 inh = blockers of cytochrome P450 2C19 activity – biochemical, luminescence, ADME assay, primary screen; CYP2C19 Supersomes, luciferin-H EGE luminescence, 30 min; inhibition, % at 5 µM; 96,000 compounds, 21% hits; AID 778, 2007;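 active = CYP2C19 inhibition above a set limit at 5 µM in the primary screen, cut at about 50% in these data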;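 note: plate controls were negative control wells for no effect and 2.5 mM tranylcypromine positive control for full effect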
Measles CPE = compounds protecting cells from measles virus cytopathic effect, primary screen, measles RdRp inhibitor project, single point, MLSMR library, absorbance; Measles virus-infected cells, CPE protection; protection (pct of control), % at 4 µM; 140,000 compounds, 1.5% hits; AID 841, 2007; in the data active = protection mostly above about 24%, no sharp cut-off; inactive = mostly below about 26%
Starred values were filed as active, the others as inactive; · = not tested or not shown.

SMILES	CYP2C9 inhib	CYP2C19 act	CYP2C9 act	CYP2C19 inh	Measles CPE
O=C(CNC(=O)c1ccccc1)NCC1COc2ccccc2O1 (stereo not drawn)	16	0.7	0.8	26	5
Cc1onc(-c2ccccc2)c1C(=O)NCc1ccccn1	8	0.7	0.9	27	19
CCOC(=O)N1CCC(NC(=O)C2CCN(S(=O)(=O)c3cccs3)CC2)CC1	22	0.9	0.8	9	4
COC(=O)c1c(N2C(=O)[C@H]3[C@@H](C2=O)[C@]2(C(=O)Nc4c(C)cccc42)N2CCC[C@@H]32)sc(C)c1C	·	·	·	·	12
Cc1nc2nc(SCC(=O)NCCN3CCOCC3)nn2c(C)c1Cc1ccccc1	30	0.7	0.7	30	4
O=C(CSc1nnc(-c2cccs2)n1-c1ccccc1)N1CCOCC1	-2	1.1	1	-6	38*
Cc1ccc2nc(N/C(N)=N/S(=O)(=O)c3ccc([N+](=O)[O-])cc3)nc(C)c2c1	·	·	·	·	8
C/C(=N\NC(=O)C(=O)Nc1cccc(Cl)c1C)c1ccncc1	·	·	·	·	8
Cc1ccc(NC(=S)NCCC(c2ccccc2)c2ccccc2)c(C)c1	59*	0.4	0.4	61*	4
CCOc1cccc(NCc2cc3c(C(C)(C)C)nn(-c4ccccc4)c3[nH]c2=O)c1	75*	0.8	0.3	23	17
CCOC(=O)CSC1=C(C#N)C(c2ccccc2C)C2=C(CCCC2=O)N1 (stereo not drawn)	79*	0.5	0.2	50*	4
CCc1cccc(C)c1NC(=O)CN1C(=O)c2ccccc2S1(=O)=O	37	0.2	0.6	77*	2
O=C(Nc1ccccc1)N1CCn2c1nc1ccccc12	66*	0.8	0.3	18	6
O=C(Cn1nc(-c2ccc(N3CCOCC3)c([N+](=O)[O-])c2)c2ccccc2c1=O)N1CCCCC1	47	1	0.5	4	28
Cc1oc(-c2ccccc2F)nc1CS(=O)(=O)CC(=O)N1CCOCC1	34	0.9	0.7	14	5
O=c1c2cnn(-c3ccccc3)c2ncn1Cc1ccccc1	·	·	·	·	5
Cc1ccc(CNC(=O)CCC(=O)c2cccs2)cc1	-35	0.1	1.3	85*	60*
O=c1oc(-c2cccs2)nc2c1cnn2-c1ccccc1	7	1.1	0.9	-15	21
Nc1cc(=O)[nH]c(SCc2nnnn2-c2ccc(Cl)cc2)n1	·	·	·	·	13
CCOC(=O)N1CCN(C(=S)Nc2cccc(C)c2C)CC1	·	·	·	·	14
CCC(=O)NC(=S)N1CCN(c2ccc([N+](=O)[O-])cc2Cl)CC1	-4	0.3	1	68*	29*
COc1ccccc1/C=C/C(=O)NC(=S)NC(C)C	·	·	·	·	17
CCOC(=O)COc1ccc2c3c(c(=O)oc2c1C)CCC3	79*	0.4	0.2	65*	6
Cc1ccc(C2CC(=O)N3CN(c4ccc(Br)cc4)CSC3=C2C#N)o1 (stereo not drawn)	98*	0.1	0	90*	9
N=C1C(c2ccccc2)=C(O)C2CCc3ccccc3N12 (stereo not drawn)	-18	1.2	1.2	-20	9
SMILES	CYP2C9 inhib	CYP2C19 act	CYP2C9 act	CYP2C19 inh	Measles CPE
CC(=O)CSc1nc(N)c(C#N)c(-c2cccs2)c1C#N	60*	1.1	0.4	-13	26
Cc1sc(NC(=O)c2ccco2)c(CN2CCC(C)CC2)c1C	27	0.6	0.7	36	4
CC1CCCN(C(=O)CCCn2c(=S)[nH]c3ccccc3c2=O)C1 (stereo not drawn)	51*	0.5	0.5	53*	8
Cc1ccc(C(=O)COC(=O)CCc2nc3ccccc3[nH]c2=O)cc1C	-12	1.2	1.1	-22	17
COC(=O)C1=CN(C)C=C(C(=O)OC)C1c1ccc(O)c(OC)c1	-4	1.1	1	-7	7
C=CCNC(=O)C(C)Sc1ccc(Cl)cc1 (stereo not drawn)	39	0.3	0.6	70*	1
O=c1/c(=C/c2ccccn2)sc2nc3ccccc3n12	54*	0.3	0.5	71*	18
Nc1nonc1C(=O)NCCNCc1cc(Br)ccc1OCc1ccc(F)cc1	25	0.7	0.8	35	3
COc1ccc(OC2C(=O)N(Cc3ccc4c(c3)OCO4)C2c2sccc2C)cc1 (stereo not drawn)	69*	0.3	0.3	74*	20
CCCCOC(=O)CSC1=C(C#N)C(c2ccccc2OCC)C(C#N)C(=O)N1 (stereo not drawn)	79*	0.5	0.2	50	4
CC(=O)Nc1ccc(S(=O)(=O)N2CCN(c3ccccn3)CC2)cc1	49	0.8	0.5	17	3
COc1ccc(NC(=O)c2cc(SC)ccc2Cl)cc1	·	·	·	·	3
O[C@@H]1C2CCCC1[C@]1(O)CCCCC1C2 (stereo partly drawn)	62*	0.9	0.4	11	5
O=C(CCCn1nnc(-c2cccnc2)n1)c1ccc(F)cc1	53*	0.2	0.5	76*	17
CCC(C)(C)NC(=O)C(c1cccn1C)N(Cc1ccc(OC)cc1)C(=O)Cn1nnc2ccccc21 (stereo not drawn)	·	·	·	·	2
COc1ccccc1N1CCN(C(=O)C(Sc2ccccc2)c2ccccc2)CC1 (stereo not drawn)	59*	0.4	0.4	61*	17
COC(=O)c1ccc(C)c(NS(=O)(=O)c2ccc(NC(C)=O)cc2)c1	96*	0.2	0	76*	5
O=C(CN1CCOCC1)OCCCc1ccccc1	-14	0.3	1.1	66*	1
Cc1cccc(OCC(=O)Nc2cc(C)c(C)cc2O)c1	26	0.4	0.7	56*	15
O=C(NCc1ccc2c(c1)OCO2)C1CC(=O)N(CCc2ccccc2)C1 (stereo not drawn)	77*	0.9	0.2	12	23
COc1ccc2nc(NC(=O)c3ccc4ncsc4c3)sc2c1	54*	1.1	0.5	-6	7
CC1C(=O)C(C)C(c2ccc3c(c2)OCO3)NC1c1ccc2c(c1)OCO2 (stereo not drawn)	72*	0	0.3	97*	31
COc1cccc(NC(=O)CSc2nc3ccccc3c3nc4ccccc4n23)c1	·	·	·	·	18
COc1ccc(CCn2c(N)c(S(=O)(=O)c3cccs3)c3nc4ccccc4nc32)cc1OC	·	·	·	·	3
CC(C)n1nc(C(=O)Nc2nnc(SCc3c(Cl)cccc3Cl)s2)c2ccccc2c1=O	86*	0.3	0.1	66*	3
